Compound activity from PubChem.
FMDV FLuc – FMDV antiviral activity by firefly signal; FMDV antiviral cell assay, firefly luciferase signal; Potency, µM (series often up to 57.5 µM), for inactives: at the highest dose activity change, negative = inhibition, most hits filed as inhibitors; 120,000 compounds, 0.23% hits; also: nearly all actives have a fitted effect of over 60% in size
FMDV Renilla – antivirals against foot and mouth disease virus replicon; FMDV replicon cells, Renilla luciferase signal; Potency, µM (series often up to 57.5 µM), for inactives: at the highest dose activity change, negative = inhibition, most hits filed as inhibitors; 120,000 compounds, 0.32% hits; AID 1745857; also: nearly all actives have a fitted effect of over 55% in size
The depositor's hits bear a star; ? = inconclusive; [ ] = dose if it differs, or a comment. A selection: hits, their analogues and other compounds. The true share with any hit is near 0.45%. Calls follow the shape of the full dose curve. % is scaled to controls: 0 for no effect and ±100 for the full control effect; potency is read from the fitted curve at half-maximal effect.

SMILES	FMDV FLuc	FMDV Renilla
CCOC(=O)c1ccc(Oc2nc(C)nc3c2oc2ccccc23)cc1	17%	-12%
Cc1cccc(-c2nc(C#N)c(NCc3ccc4c(c3)OCO4)o2)c1	144%	159%
CN(Cc1ccsc1)C(=O)CSc1nnc(COc2ccc(Cl)cc2)n1C	7%	9%
CCC(=O)Nc1ccc(Cl)c(-c2nc3ccc(C)cc3o2)c1	103%	13%
Cc1cccc(N2CCN(C(=O)CCCCn3c(=O)[nH]c4ccsc4c3=O)CC2)c1C	14µM*	-28%
Cc1cccc(Cn2c(NCCN3CCOCC3)nc3c2c(=O)n(C)c(=O)n3C)c1	15%	4%
O=C(c1cc2c(Cl)nc3ccccc3c2s1)N1CCCCC1	64%	5%
Cc1ccc(-c2cc(C(=O)O)c3cccc(Cl)c3n2)s1	0%	-10%
CCCN1CCC2(CC1)Oc1c(OC)cccc1C1CC(c3ccc4c(c3)OCO4)=NN12 (stereo not drawn)	220%	95%
COc1ccc(Nc2cc(C)nc(Nc3ccc(NC(=O)CC(C)(C)C)cc3)n2)cc1	?	22µM*
CCOc1ccc2nc(N(Cc3cccnc3)C(=O)c3cccs3)sc2c1	55%	4%
CCOCc1ccc(CNC(=O)c2nccnc2N)cc1	?	25µM*
C(=Nc1ccccc1)c1ccc(-c2cccs2)s1	?	8.9µM*
CCN1CCc2nc3sc(C(=O)Nc4cccc(Cl)c4C)c(N)c3cc2C1	13µM*	7.1µM*
CCC1CCC(N(C(=O)Cc2nc(-c3cccs3)oc2C)C2CC2)CC1 (stereo not drawn)	35µM*	-20%
Cc1onc(-c2ccccc2Cl)c1C(=O)Oc1ccccc1F	-19%	37%
CC1=C2C(=O)CC(c3cccc(Cl)c3)CC2=Nc2ccccc2N1 (stereo not drawn)	?	18µM*
O=C(Nc1ccccc1)Nc1cccc(-c2nnc(Cc3ccc4c(c3)OCO4)o2)c1	57%	37%
O=C(CN1C(=O)c2ccccc2S1(=O)=O)c1ccc(-c2ccc(Br)cc2)cc1	33%	-10%
N#Cc1c(NC(=O)c2cc(=O)c3ccccc3o2)sc2c1CCCC2	138%	1%
O=S(=O)(Nc1nc2ccccc2nc1Nc1ccccc1)c1ccc(Cl)s1	4.5µM*	?
CCOc1ccc(CN(CC)Cc2cc(=O)n3[nH]c(-c4cccc(C)c4)cc3n2)cc1	-13%	-11%
O=C(Nc1ccccc1-c1nc2ccccc2s1)c1ccc(F)cc1	-13%	-9%
CN(C)S(=O)(=O)c1cccc(C(=O)OCC(=O)Nc2cc(C(F)(F)F)cc(C(F)(F)F)c2)c1	110%	-6%
Cc1nc(N2CCC(C(=O)Nc3cccc(Br)c3)CC2)c2c(C)c(C)oc2n1	18µM*	?
SMILES	FMDV FLuc	FMDV Renilla
COC(=O)C1(NC(=O)c2cc(F)cc(F)c2)CCCCC1	4%	-5%
CCS(=O)(=O)c1ncc(Cl)c(C(=O)Nc2c(C(=O)Nc3cccc(C)c3)oc3ccccc23)n1	42%	10%
Cc1ccc(Nc2nc3nonc3nc2Nc2cccc(C(F)(F)F)c2)cc1Cl	?	2.2µM*
C=CCOc1cccc(/C=N/NC(=O)C(C)O)c1 (stereo not drawn)	137%	3%
COc1ccc(C(=O)N2CCC(c3nc4ccccc4s3)CC2)cc1Cl	28µM*	?
N#Cc1c(NC(=O)c2ccnn2C(F)F)sc2c1CCC2	?	3.2µM*
CC/C=C(/C)C(=O)Nc1ccc(SC)cc1	122%	15%
CCCOc1cccc(C(=O)Nc2ccc(-c3cc4ccccc4oc3=O)c(C)c2)c1	3%	-14%
CC(C)C(C)NC(=O)CSc1ccc2ccccc2n1 (stereo not drawn)	39%	3%
Cc1ccccc1CNC(=O)CN1C(=O)CCCc2ccccc21	114%	32µM*
COc1cccc(C(=O)N2CCC(c3nc4ccccc4s3)CC2)c1	-8%	-4%
CCCCCCCOC(=O)c1c(C)oc2ccc(NS(=O)(=O)c3cccs3)cc12	19%	29%
O=C1CC(c2ccccc2O)Cc2nc(N3CCN(c4ccccc4F)CC3)ncc21 (stereo not drawn)	?	11µM*
N#Cc1ccccc1CON=C1CCC2(CC1)OCCO2	193%	16%
O=S(=O)(/C(=C/c1ccc2ccccc2c1)c1nc2ccccc2[nH]1)c1ccccc1	35µM*	16µM*
CCOc1ccc(C(=O)Nc2ccc(-n3nncc3-c3ccc(OC)cc3)cc2)cc1	-14%	-5%
COc1cccc(NC(=O)c2cc(=O)c3cc(C)ccc3o2)c1	18%	-9%
CC(c1cccs1)N(C)CC(O)COc1ccc(-c2ccccc2)cc1 (stereo not drawn)	4%	-5%[1.06 µM]
Cc1cccc(NC(=O)c2sc3nc4c(cc3c2N)CN(Cc2ccccc2)CC4)c1	97%	-6%
COc1ccc(CN2CCc3c(c(=O)n4ncc(C(=O)N5CCN(c6ccccc6OC)CC5)c4n3C)C2)cc1	2.8µM*	1.8µM*
CCn1nc(C(=O)Nc2ccc(OC)c(OC)c2)c2ccccc2c1=O	17%	8%
COC(=O)c1cc(-c2ccc(F)cc2)nc2onc(-c3ccccc3)c12	18%	11%
Cc1ccccc1C(=O)n1nc(NCc2cccs2)nc1NCc1cccs1	-10%	30%
CC(=O)c1c(C)[nH]c(C(=O)CSc2ccc(Br)cc2)c1C	48%	-18%
O=C(c1cn[nH]c1-c1ccccc1)N1CCN(S(=O)(=O)c2cccc(C(F)(F)F)c2)CC1	-5%	-1%
SMILES	FMDV FLuc	FMDV Renilla
CC(C)c1ccc2[nH]c(C(C)(C)C)c(C=O)c2c1	161%	11%
COc1ccc(C2CC(c3cccc(NS(C)(=O)=O)c3)=NN2C(=O)c2cccs2)cc1OC (stereo not drawn)	65%	95%
CCc1ccc(CNC(=O)c2cc(Cl)c(NC(=O)C3=C(C)OCCS3)cc2OC)cc1	1%	41%
CN(C)CC(C)(C)CNc1nc(-c2cccnc2)nc2ccccc12	4%	4%
COc1ccc(-c2csc(NC(=O)c3nn(C(C)C)c(=O)c4ccccc34)n2)cc1	10%	4%
COc1ccccc1OCCn1cc(C(=O)C(F)(F)F)c2cc(Br)ccc21	-3%	-9%
Cc1cccc(NC(=O)CC2(C(=O)O)CCCCC2)c1	6%	6%
Cc1ccc(CCNC(=O)C(C)n2nc(C)c3c(C)n(-c4ccc(C)cc4)nc3c2=O)cc1 (stereo not drawn)	?	13µM*
C[C@H]1O[C@@H](O[C@H]2CC[C@@]3(C)[C@H](CC[C@@H]4[C@@H]3C[C@@H](O)[C@]3(C)[C@@H](C5=CC(=O)OC5)CC[C@]43O)C2)C[C@H](O)[C@@H]1O[C@H]1C[C@H](O)[C@H](O[C@H]2C[C@H](O)[C@H](O[C@@H]3O[C@H](CO)[C@@H](O)[C@H](O)[C@H]3O)[C@@H](C)O2)[C@@H](C)O1	-80%[11.5 µM]	-78%
COc1ccc(N2CCN(C(=O)CCc3c(C)nc4cc(-c5ccc(Cl)cc5)nn4c3C)CC2)cc1	32µM*	-5%
CCCS(=O)(=O)c1ncc(Cl)c(C(=O)N(Cc2ccccc2)Cc2ccco2)n1	22µM*	4%
Cc1nc(N2CCC(C(=O)Nc3cccc(Cl)c3C)CC2)c2c(C)c(C)oc2n1	-3%	-3%
Cn1c(=O)c2c(nc(NCCc3ccccc3)n2Cc2cccc(Br)c2)n(C)c1=O	40%	-12%
O=C(Nc1cccnc1)C1=C(c2ccccc2)S(=O)(=O)CCO1	?	25µM*
O=C(O)c1cccc(NC(=S)N/N=C/c2ccc([N+](=O)[O-])cc2)c1	2µM*	7%
Cc1ccc(C)c(N2N=C(C(=O)Nc3ccccc3S(=O)(=O)N3CCCCC3)CCC2=O)c1	-17%	17%
Cn1nc(CC(=O)Nc2ccc(O)cc2)c2ccccc2c1=O	?	-24%
O=C(Nc1ccc(C(F)(F)F)cc1)C1CCN(c2nc3ccccc3o2)CC1	-24%	?
